High-throughput results as filed in PubChem.
HT1080NT lethal = qHTS for induction of synthetic lethality in tumor cells producing 2HG: qHTS for the HT-1080-NT fibrosarcoma cell line; AID 686970, 2013; 1.6% of 360,000 active; HT-1080-NT fibrosarcoma viability, CellTiter-Glo ATP luminescence, 48 h; Potency, µM (doses to about 46.1 µM), for the others: at the top dose activity, negative = less viability, most hits filed as cytotoxic;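 also: NT is the 2HG producing partner of a matched IDH1 knockdown line; 0% = DMSO-treated cells and -100% = media-only wells without cells; nearly all actives have a fitted effect of over 55% in size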
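Viability by CellTiter-Glo luminescence after 48 h compound exposure at 37C of HT-1080-NT cells (750/well, RPMI, 5% FBS). % activity scaled between DMSO wells and medium-only wells, then curve-fitted and categorized by curve class.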
ATXN2 expr inh = Primary qHTS for Inhibitors of ATXN expression; HEK-293 ATXN2-luciferase reporter, luminescence, 24 h; Potency, µM (series often up to 57 µM), inactives show at the top dose activity change, negative = inhibition, usual class: inhibitors; 0.72% of 360,000 active; also: % is scaled to controls: 0 for no effect and ±100 for the full control effect; nearly all actives have a fitted effect of over 55% in size
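ATXN2-luciferase reporter cells (luciferase flanked by upstream and downstream ATXN2 gene portions) were treated 24 h at 37 °C with compounds at up to 57 uM. SteadyGlo luminescence gave expression; GF-AFC fluorescence gave viability.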
KB-V1 MDR tox = qHTS assay for MDR1-selective chemotherapeutics: Primary screen using the drug-selected MDR subline cells KB-V1; KB-V1 MDR cells viability, CellTiter-Glo, 72 h; Potency, µM (series often up to 46.1 µM), usual class: cytotoxic; 3.4% of 400,000 active; AID 1347076, 2019; also: % is scaled to controls: 0 for no effect and ±100 for the full control effect; nearly all actives have a fitted effect of over 60% in size
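Cytotoxicity toward P-gp-expressing KB-V1 cells was determined as loss of CellTiter-Glo luminescence after 72 h at 37 degrees C. Compounds were tested in quantitative HTS format across a concentration range, with curves fitted to normalized data.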
KB-3-1 tox = qHTS assay for MDR1-selective chemotherapeutics: Primary screen using the parental adenocarcinoma cell KB-3-1 | KB-3-1 viability, CellTiter-Glo ATP luminescence, 72 h | Potency, µM (top dose mostly 46.1 µM), most hits filed as cytotoxic | 1.4% of 400,000 active; also: % is scaled to controls: 0 for no effect and ±100 for the full control effect; nearly all actives have a fitted effect of over 60% in size
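Multi-concentration cytotoxicity screen in KB-3-1 cells grown in DMEM lacking phenol red with 10% FBS. After 72 h at 37 °C with compound, ATP-dependent luminescence was recorded.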
HT1080 IDH1KD tx = qHTS for induction of synthetic lethality in tumor cells producing 2HG: qHTS for the HT-1080-IDH1KD cell line; Potency, µM (titrated, usually from 46.1 µM), for inactives: at the highest dose activity, negative = toxicity, hits mostly cytotoxic; HT-1080 IDH1 knockdown viability, ATP luminescence, 48 h; AID 686971, 2013; 2% of 360,000 active;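 also: 0% = DMSO wells and -100% = cell-free medium wells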
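In this qHTS, HT-1080 cells depleted of IDH1 are exposed for 48 h at 37 °C to compound titrations. Toxicity is scored from CellTiter-Glo luminescence, with DMSO as full viability and medium alone as none.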
ATXN viability = Viability Counterscreen for Primary qHTS for Inhibitors of ATXN expression; S2 cells (HEK-293 line with an ATXN2-luciferase reporter) viability, CellTiter-Fluor protease fluorescence, 24 h; Potency, µM (titrated, usually from 56.7 µM), actives largely listed as cytotoxic; 0.49% of 400,000 active; also: nearly all actives have a fitted effect of over 40% in size
* = called active by the depositor; ! = not active in a repeat. Only some compounds are listed: those with a hit (about 6.2% of all), similar ones and a draw of the others. Calls follow the shape of the dose curve; as a rule, active = well fitted curve in the direction sought with a large enough effect; inconclusive = small, poorly fitted or top-dose-only effect, or another doubt; inactive = no such curve, though single readings can be large; an effect the other way counts as inactive or inconclusive. Potency is read from the fitted curve at half-maximal effect.

CCOC(=O)[C@]12Cc3cc(C)ccc3[C@H]1N(CCC(=O)OC)C(=O)c1cc(OC)ccc12 was read as HT1080NT lethal 23.1µM*, ATXN2 expr inh 22.4µM*, KB-V1 MDR tox 20.6µM*, KB-3-1 tox 18.4µM*, HT1080 IDH1KD tx 18.4µM* and ATXN viability 15.8µM*.
Screening CC(C)NCC(O)c1ccccc1Cl (stereo not drawn) returned ATXN2 expr inh 2.5% and ATXN viability inactive.
`O=C(CN1CCCC2CCCCC21)c1ccc(I)cc1` (stereo not drawn) gave KB-V1 MDR tox inactive and KB-3-1 tox inactive.
`CC(=O)O[C@H]1CC[C@]2(C)C3CC[C@@]4(C)C(C[C@@H](O)[C@@H]4O)C3[C@@H](OC(C)=O)C[C@H]2C1` (stereo partly drawn) gave HT1080NT lethal -5.9%, KB-V1 MDR tox inactive, KB-3-1 tox inactive, HT1080 IDH1KD tx -0.4% and ATXN viability inconclusive.
For CC(=O)OC1CC(OC2C(O)CC(OC3C(O)CC(OC4CCC5(C)C(CCC6C5CCC5(C)C(C7=CC(=O)OC7)CCC65O)C4)OC3C)OC2C)OC(C)C1OC1OC(CO)C(O)C(O)C1O (stereo not drawn) the results were HT1080NT lethal 0.082µM*, ATXN2 expr inh 0.0075µM*, KB-V1 MDR tox 0.411µM*, KB-3-1 tox inconclusive, HT1080 IDH1KD tx 0.0517µM* and ATXN viability inconclusive.
Screening CCC(C)C1N=C(c2ccccc2)c2cc(Cl)ccc2N(CC(=O)NCc2ccco2)C1=O (stereo not drawn) returned HT1080NT lethal -3.4%, ATXN2 expr inh -10.0%, KB-V1 MDR tox inactive, KB-3-1 tox inactive, HT1080 IDH1KD tx -13.3% and ATXN viability inactive.
`O=C(c1ccc(C(F)(F)F)cc1)C1CCCN(Cc2ccncc2)C1` (stereo not drawn) gave HT1080NT lethal -25.3%, ATXN2 expr inh -34.1%, KB-V1 MDR tox 7.31µM*, KB-3-1 tox inconclusive and HT1080 IDH1KD tx -24.6%.
Screening CCc1ccc(NC(=O)c2ccc3oc(=O)n(Cc4ccccc4)c3c2)cc1 returned ATXN2 expr inh -15.0%, KB-V1 MDR tox inactive, KB-3-1 tox inconclusive and ATXN viability inconclusive.
CCCCCCCCN1C(=O)[C@H](CC(=O)NCCCC)C[C@@]2(C(=O)OCC)CCCC=C12 was read as HT1080NT lethal inconclusive, ATXN2 expr inh 0.0%, KB-V1 MDR tox 20.6µM*, KB-3-1 tox inconclusive, HT1080 IDH1KD tx inconclusive and ATXN viability inconclusive.
Screening COc1ccc(C=C(C(=O)O)c2ccc(OC)cc2)cc1 returned HT1080NT lethal 5.4%, ATXN2 expr inh 17.3%, KB-V1 MDR tox inactive, KB-3-1 tox inactive, HT1080 IDH1KD tx 2.7% and ATXN viability inconclusive.
Screening CC(C)Oc1ccc(C(=O)Nc2ccc3c(c2)CCCN3C(=O)c2cccs2)cc1 returned ATXN2 expr inh inconclusive, KB-V1 MDR tox inconclusive, KB-3-1 tox 6.51µM* and ATXN viability inconclusive.
`Cc1ccc(-c2nc3ccccc3c(=O)n2-c2cc(C)ccn2)cc1` gave HT1080NT lethal 14.7%, ATXN2 expr inh 7.4%, KB-V1 MDR tox 14.6µM*, KB-3-1 tox inactive, HT1080 IDH1KD tx 1.2% and ATXN viability inconclusive.
COCCCn1c(N)c(C(=O)NCCC(C)C)c2nc3ccccc3nc21 was read as HT1080NT lethal -22.2%, ATXN2 expr inh -36.1%, KB-V1 MDR tox 23.1µM*, KB-3-1 tox inconclusive and HT1080 IDH1KD tx inconclusive.
For Cc1ccccc1-n1nc(C)c2c1NC(=O)CSC2c1ccccc1C(F)(F)F (stereo not drawn) the results were ATXN2 expr inh inconclusive, KB-V1 MDR tox inactive, KB-3-1 tox inconclusive and ATXN viability inconclusive.
Screening Clc1ccc(CO[C@@H](Cn2ccnc2)c2ccc(Cl)cc2Cl)cc1 returned ATXN viability inactive.
`CCN(CC)C(=O)c1ccc(NC(=O)c2cccc(F)c2)cc1` gave HT1080NT lethal 7.2%, ATXN2 expr inh 48.6%, KB-V1 MDR tox 20.6µM*, KB-3-1 tox inactive, HT1080 IDH1KD tx 4.1% and ATXN viability inactive.
Screening COc1ccc(-c2nc3ccccc3c(=O)n2-c2cccnc2)cc1 returned HT1080NT lethal 6.2%, ATXN2 expr inh -3.9%, KB-V1 MDR tox 13µM*, KB-3-1 tox inactive, HT1080 IDH1KD tx 9.8% and ATXN viability inactive.
Screening COC12C(COC(N)=O)C3=C(C(=O)C(C)=C(N)C3=O)N1CC1C2N1C (stereo not drawn) returned HT1080NT lethal inconclusive, ATXN2 expr inh 6.31µM*, KB-V1 MDR tox inconclusive, KB-3-1 tox inconclusive, HT1080 IDH1KD tx inconclusive and ATXN viability inconclusive.
COc1cccc(N2CCN(Cc3ccc(Cl)cc3)CC2)c1 was read as HT1080NT lethal 6.2%, ATXN2 expr inh -8.7%, KB-V1 MDR tox 16.4µM*, KB-3-1 tox inactive, HT1080 IDH1KD tx -8.3% and ATXN viability inactive.
Cc1ccc2c(c1)C1CN(C)CCC1N2C(=O)c1ccccc1NS(=O)(=O)c1cccc(C(F)(F)F)c1 (stereo not drawn) was read as HT1080NT lethal -28.1%, ATXN2 expr inh -1.6%, KB-V1 MDR tox inactive, KB-3-1 tox inactive, HT1080 IDH1KD tx inconclusive and ATXN viability inactive.
Oc1ccc(-[n+]2c(-c3ccccc3)cc(-c3ccccc3)cc2-c2ccccc2)cc1 was read as HT1080NT lethal 11.6µM*, ATXN2 expr inh 12.6µM*, KB-V1 MDR tox inactive, KB-3-1 tox inactive, HT1080 IDH1KD tx 20.6µM* and ATXN viability inconclusive.
Screening CC(=O)OC1C(=O)OCC23CCC4(C)OC4C2OC2CC(OC(=O)C=CC=CC(=O)OCCC1C)C3(C)C21CO1 (stereo not drawn) returned HT1080NT lethal 1.46µM*, ATXN2 expr inh inconclusive, KB-V1 MDR tox 0.366µM*, KB-3-1 tox 0.184µM* and ATXN viability 0.0299µM*.
Cc1cccc(Cn2cccc(C(=O)Nc3nnc(C)s3)c2=O)c1 was read as ATXN2 expr inh -4.8%, KB-V1 MDR tox inactive, KB-3-1 tox inactive and ATXN viability inactive.
